High-throughput results as filed in PubChem BioAssay.
The list is not random: actives were taken first. Their share in the collection is about 9.6%.
PostGolgi yeast: growth inhibition of a yeast mutant, post-Golgi transport screen | post-Golgi transport phenotypic cell assay | inhibition, % at 10 µM | hit rate 0.9% among 98,000;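 note: yeast cells grown in 1536-well plates; yeast grown about 18 h at 30C before absorbance read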
PostGolgi ctrl: inhibits growth of the yeast control strain. efflux-deficient yeast background strain, growth absorbance A615, 16 h. inhibition, % at 10 µM. hit rate 5% among 98,000
hDAT+cocaine: changed human dopamine transporter uptake under cocaine IC80; Q01959; LLC-PK1 hDAT cells, [14C]-dopamine uptake with cocaine IC80; actives deviate in either direction; B-score at 10 µM; hit rate 1.3% among 110,000; AID 449768;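 active = Z score or B-score, a plate-position-corrected score, falls beyond the plate's 99.7% confidence bounds, in either direction; inactive = both scores lie inside the 99.7% bounds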
PLAP activator: activates human placental alkaline phosphatase | P05187 | purified PLAP enzyme, luminescent substrate read-out; stronger effect = higher value | activation fold at 20 µM | hit rate 1.2% among 96,000 | AID 696; in the data active = activation fold above about 2
Target sequence (P05187 whole entry, looked up): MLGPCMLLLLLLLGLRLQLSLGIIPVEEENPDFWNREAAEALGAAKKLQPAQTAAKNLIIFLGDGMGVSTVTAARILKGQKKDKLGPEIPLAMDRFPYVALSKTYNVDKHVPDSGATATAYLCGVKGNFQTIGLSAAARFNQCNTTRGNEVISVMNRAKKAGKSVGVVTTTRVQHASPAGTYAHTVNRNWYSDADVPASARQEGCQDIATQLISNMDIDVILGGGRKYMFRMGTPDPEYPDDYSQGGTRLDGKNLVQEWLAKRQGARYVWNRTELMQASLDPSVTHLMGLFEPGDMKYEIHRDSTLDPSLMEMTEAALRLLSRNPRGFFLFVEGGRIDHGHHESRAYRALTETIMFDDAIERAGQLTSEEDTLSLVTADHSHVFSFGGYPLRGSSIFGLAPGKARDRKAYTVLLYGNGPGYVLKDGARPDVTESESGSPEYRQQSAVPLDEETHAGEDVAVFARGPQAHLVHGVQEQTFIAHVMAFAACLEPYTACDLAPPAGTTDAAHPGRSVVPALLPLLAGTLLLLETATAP
Cav3 T inh: blocks human Cav3.2 T-type calcium channel; Cav3.2-expressing cells, Fluo-4 calcium fluorescence FDSS; stronger effect = lower value; hit rate 4% among 100,000; AID 449739; B-score at 10 µM; O95180;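 active = single-dose well whose peak fluorescence ratio is a statistical outlier from its plate by either plate-standardised score or position-corrected B-score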
Hits are given with their value; i = inactive; nt = no result given. Cut-off read from the data, not from the text of the source, unless noted: active = inhibition above about 30%; inactive = the rest.

SMILES	PostGolgi yeast	PostGolgi ctrl	hDAT+cocaine	PLAP activator	Cav3 T inh
Cc1ccc(S(=O)(=O)N(CC(=O)N2CCN(c3ccccc3F)CC2)C2CCCCC2)cc1	i	i	i	i	-4.7
COc1ccc(NC(=O)N(Cc2cc3cc(OC)ccc3[nH]c2=O)CC2CCCO2)cc1 (stereo not given)	i	36	i	i	i
CC1(C)OC(=O)C(=CNc2cccc(C(=O)O)c2)C(=O)O1	i	i	-7	i	i
Cc1ccccc1NS(=O)(=O)c1cc(C(=O)NCCC2=CCCCC2)ccc1C	i	i	i	i	-3.4
Cc1ccc(-c2nnc(NC3CCCCC3)c3ccccc23)cc1S(=O)(=O)N1CCN(C)CC1	i	i	1.9	i	i
CCOC(=O)CSCC(NC(=O)OC(C)(C)C)C(=O)OCC (stereo not given)	i	i	i	i	nt
CCOC(=O)c1sc(NC(=O)Cn2nnc3sc4c(c3c2=O)CCCC4)nc1C	i	i	i	i	-4.6
COc1cc(N/C=C(\C(C)=O)c2ccccc2)cc(OC)c1	i	i	i	i	i
CCOc1ccc(-c2nc(CSCC(=O)N3CCN(c4cccc(OC)c4)CC3)c(C)o2)cc1	i	i	i	i	i
CCc1ccc(N(C(=O)c2snc(C(N)=O)c2N)C(C(=O)NCCC(C)C)c2c[nH]c3ccccc23)cc1 (stereo not given)	i	i	i	i	i
COc1ccc(N2CCN(C(=O)CC3NC4CCCCC4NC3=O)CC2)cc1 (stereo not given)	i	i	i	i	i
CC1(C)Cc2c(C#N)c(SCc3ccccc3)nc(N3CCOCC3)c2CO1	i	38.0	i	i	i
O=C(CCc1nc(-c2ccccc2)no1)Nc1cc(C(F)(F)F)ccc1Cl	i	i	i	i	i
CCOC(=O)N1CCN(C2CC(=O)N(c3ccc(Oc4ccccc4)cc3)C2=O)CC1 (stereo not given)	i	i	i	i	i
CC(NC(=O)CSc1nc2sc3c(c2c(=O)n1-c1ccccc1)CCCC3)c1ccccc1 (stereo not given)	nt	nt	i	nt	-6.5
COC(=O)c1ccc(NC(=O)CN(C2CCCCC2)S(C)(=O)=O)cc1	i	i	i	2	i
C=CCN1C(=O)C(Cc2ccc(Br)cc2)S/C1=N\N=C\c1ccco1 (stereo not given)	i	i	i	i	i
CCOC(=O)Nc1cc(=O)c2ccccc2o1	i	43	i	i	i
COc1ccc(OCc2nnc(SCC(=O)N3CCCc4ccccc43)n2-c2ccc(C)cc2)cc1	i	i	i	i	-8.2
CCOC(=O)c1cccc(NC(=O)CN(c2ccc(OC)cc2)S(=O)(=O)c2c(C)noc2C)c1	i	i	i	i	-4.9
COC(=O)NCC1(C)CC(NC(=O)OC)CC(C)(C)C1 (stereo not given)	i	i	i	i	nt
Cc1ccc(C(=O)N2CCN(c3ccc([N+](=O)[O-])c(NCc4ccco4)c3)CC2)cc1	i	i	i	i	i
FC(F)(F)c1nnc(-c2ccccc2)nc1N1CCOCC1	i	i	i	i	i
CC(C)OCCCNC(=O)c1ccc(N(C)S(C)(=O)=O)cc1	i	i	i	nt	i
COCC(C)NC(=O)COc1ccc(Cl)cc1Cl (stereo not given)	i	i	i	nt	i
SMILES	PostGolgi yeast	PostGolgi ctrl	hDAT+cocaine	PLAP activator	Cav3 T inh
COc1cccc(NC(=O)Nc2ccc3c(c2)N(C)C(=O)CS3)c1	i	i	i	i	i
CC1CCN(CCOc2cc(Cl)ccc2Cl)CC1	49	i	i	i	i
O=C(c1ccc2c(c1)OCCO2)C1CCN(C(=O)c2ccc(F)c(F)c2)CC1	i	i	i	i	-3.9
COC(=O)C1=COC(C)C2CN3CCc4c([nH]c5cc(OC)c(OC)cc45)C3CC12 (stereo not given)	nt	nt	i	nt	i
O=C(NC(Cc1ccccc1)C(=O)OCC(=O)N1CCc2ccccc21)c1ccco1 (stereo not given)	i	i	i	i	-4.7
N=c1n(CCN2CCCCC2)c2ccccc2n1CC(O)COc1ccccc1 (stereo not given)	i	i	i	i	i
CC(C)(C)NS(=O)(=O)c1ccc(CCC(=O)Nc2cc(Cl)ccc2Oc2ccccc2)cc1	i	i	i	i	-5.3
CC(C)CC(C(=O)Nc1oc(-c2ccco2)c(-c2ccco2)c1C#N)N1C(=O)c2ccccc2C1=O (stereo not given)	i	i	i	i	i
CCOc1ccc(OCC)c(NC(=O)Nc2ccc3c(c2)N(C)C(=O)CS3)c1	i	i	1.9	i	i
CCOC(=O)Nc1ccc2c(c1)Sc1ccccc1N2C(=O)CCN1CCOCC1	i	i	i	i	nt
CC(CCc1ccccc1)NC(=O)c1cccs1 (stereo not given)	i	i	i	i	i
CC(=O)c1ccc(NS(=O)(=O)c2cccc(C)c2)cc1	i	i	i	i	i
Cc1ccc(Cn2c(Cc3ccccc3)nc3ccccc32)cc1	i	32	i	i	-5
CCSc1nc(N2CCOCC2)c2c(c1C#N)CCCC2	i	41	i	i	i
COc1ccc(OC)c(S(=O)(=O)N2CCCCCC2)c1	i	i	-2.4	i	i
Cc1ccc(C(=O)N/C(=C\c2cccs2)C(=O)NCc2ccncc2)cc1	i	i	i	i	i
O=C(NCCCn1ccnc1)c1cn(-c2ccccc2)nc1-c1ccc(F)cc1	i	i	i	2.3	i
COc1ccc(-c2nnc3c4ccccc4c(C)nn23)cc1	i	44	i	i	i
CNC(=O)OC(C)CNS(=O)(=O)c1ccc(C)cc1 (stereo not given)	i	i	i	i	i
CC1CCCN(C(=S)NCCc2ccccc2)C1 (stereo not given)	i	32	i	i	i
O=C(Nc1nc(=O)n(C(=O)C2CC2)s1)c1ccccc1	i	i	i	i	i
CCCSc1nnc(NC(=O)c2nc(SC)ncc2Cl)s1	i	35	i	i	i
CSc1nnc(CSCc2ccc(Cl)cc2Cl)n1-c1ccccc1	i	51	i	i	i
Cc1cc(NC(=O)CCC(=O)N(CC(=O)NCC2CCCO2)Cc2ccc(F)cc2)no1 (stereo not given)	nt	nt	i	nt	i
Cc1oc(-c2ccccc2)nc1Cn1cccc1C1=NC(c2ccccc2)CO1 (stereo not given)	i	i	i	i	-5.6
SMILES	PostGolgi yeast	PostGolgi ctrl	hDAT+cocaine	PLAP activator	Cav3 T inh
CN(C[C@H](Cc1ccccc1)N(C[C@H](Cc1ccccc1)N(CC1(c2ccccc2)CC1)N=O)N=O)N=O	nt	nt	i	nt	i
CC1CC(NC(=O)C2(C)CC2(Cl)Cl)CC(C)(C)C1 (stereo not given)	i	i	i	i	i
CCCCN(CCCC)S(=O)(=O)c1ccc2oc(C(=O)N3CCOCC3)c(C)c2c1	i	i	i	i	-4.7
CCOC(=O)c1sc2nc(CC(=O)OC)nc(N3CCN(c4ccccn4)CC3)c2c1C	i	30	i	i	-2.9
FC(F)(F)c1nnc(-c2ccccc2)nc1Oc1ccc(Cl)cc1Cl	i	34	nt	i	nt
CN(C)S(=O)(=O)c1ccc2c(c1)nc(CCC(=O)NCC1CCCCC1)n2C	i	i	i	i	i
O=C(CSCc1ccc(Cl)cc1)Nc1cccc(C(=O)Nc2ccccc2C(=O)O)c1	i	i	i	i	-6.9
COc1ccc(Nc2nc(C(=O)NCCCN3CCOCC3)cs2)cc1	i	i	i	i	i
COc1cccc(NC(=O)CSC2=C(C#N)C(c3ccco3)C3=C(CCCC3=O)N2)c1 (stereo not given)	i	i	i	i	i
